Screens deposited in PubChem by National Center for Advancing Translational Sciences (NCATS).
Sampled rows, rich in hits. Any-hit rate of the full collection: about 13%.
miR-21 reporter: qHTS Assay for Modulators of miRNAs and/orActivators of miR-21 | HeLa miR-21 FLuc reporter, luciferase, 48 h | Potency, µM (titrated, usually from 38.3 µM), usual class: activators | 340,000 tested, under 10 active;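 further: miR-21 action dims this reporter so a rising signal means less miR-21 action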
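HeLa miR-21-FLuc reporter line, endogenous miR-21; 2000 cells/well in DMEM/10% FBS; compound titration up to ~40uM final, 48 h, 37 degree Celsius; luciferase detection reagent, 15 min lysis, CCD luminescence.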
Lamin A splicing: qHTS Assay for Modulators of Lamin A Splicing. HeLa LMNA splicing GFP/RFP minigene ratio, 48 h. Potency, µM (highest dose often 46.1 µM), hits mostly inhibitors. 0.01% of 200,000 active; active means well fitted inhibition curve with a large enough effect in the signal ratio, with a control signal flat, not every such curve was filed as active; inconclusive means small, poorly fitted or top-dose-only effect, or effect the other way, or a change in a side signal; the % refers to the signal ratio
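S3 HeLa stable clones carrying a lamin A-EGFP splicing minigene plus DsRed2 were seeded at 600 cells/well in Opti-MEM with 2% FBS, pin-dosed and incubated 48 h at 37°C. Acumen cytometry (488 nm) gave the GFP/RFP total-intensity ratio.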
ALDH1A1 block: qHTS Assay for Inhibitors of Aldehyde Dehydrogenase 1 (ALDH1A1); Aldehyde dehydrogenase 1A1 (Homo sapiens), P00352; Purified ALDH1A1, NADH fluorescence, propionaldehyde substrate; Potency, µM (top dose mostly 75.3 µM), actives largely listed as inhibitors; 7.3% of 220,000 active; active means well fitted inhibition curve with a large enough effect, not every such curve was filed as active; inconclusive means small, poorly fitted or top-dose-only effect, or another doubt; inactive means no such curve, though single readings can be large or run the other way
Sfp PPTase inh: qHTS Assay for Inhibitors of Bacillus subtilis Sfp phosphopantetheinyl transferase (PPTase); AID 1490, 2009; Biochemical Sfp PPTase activity, qHTS; 4'-phosphopantetheinyl transferase ffp (Bacillus subtilis), Q9F4F7; Potency, µM, usual class: inhibitors; 3.5% of 310,000 active;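 further: the enzyme is Sfp with the accession as filed and its product quenches rhodamine fluorescence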
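With Hepes-Na pH 7.6 buffer containing 10 mM MgCl2, Sfp (15 nM) modified BHQ-2-YbbR (12.5 uM) using rhodamine-CoA (5 uM). Two reads 30 minutes apart at 525/598 nm yielded each well's rate.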
G9a inh: qHTS Assay for Inhibitors of Histone Lysine Methyltransferase G9a | G9a H3K9 monomethylation, AlphaScreen, 2 h | Potency, µM (titrated, usually from 102 µM), hits mostly inhibitors | 8.8% of 350,000 active | Histone-lysine N-methyltransferase EHMT2 (Homo sapiens), Q96KQ7 | AID 504332, 2011; further: nearly all actives have a fitted effect of over 75% in size
Target sequence (Q96KQ7 913-1193 limits assumed): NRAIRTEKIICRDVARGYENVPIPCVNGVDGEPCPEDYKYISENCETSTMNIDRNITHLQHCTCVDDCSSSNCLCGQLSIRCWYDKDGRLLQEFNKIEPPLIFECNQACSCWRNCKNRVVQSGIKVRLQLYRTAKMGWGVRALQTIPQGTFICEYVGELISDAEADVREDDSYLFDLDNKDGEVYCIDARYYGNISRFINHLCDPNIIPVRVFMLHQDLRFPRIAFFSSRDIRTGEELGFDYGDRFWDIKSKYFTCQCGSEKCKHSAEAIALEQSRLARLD
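Signal arises when biotinylated H3K9 peptide, once monomethylated, bridges streptavidin donor and antibody-captured acceptor beads. Enzyme at 20 nM was preincubated 15 min with test compounds; peptide 500 nM and SAM 20 uM then reacted for 2 h.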
JMJD2E inh: qHTS Assay for Inhibitors of Human Jumonji Domain Containing 2E (JMJD2E); Lysine-specific demethylase 4E (Homo sapiens), B2RXH2; Potency, µM (series often up to 57.1 µM), actives largely listed as inhibitors; JMJD2E catalytic domain, FDH-coupled NADH fluorescence (FDH is formaldehyde dehydrogenase); 1.6% of 230,000 active; active means well fitted inhibition curve with a large enough effect, not every such curve was filed as active; inconclusive means small, poorly fitted or top-dose-only effect, or another doubt; inactive means no such curve, though single readings can be large or run the other way; further: nearly all actives have a fitted effect of over 50% in size
Target sequence (B2RXH2 1-337 limits assumed): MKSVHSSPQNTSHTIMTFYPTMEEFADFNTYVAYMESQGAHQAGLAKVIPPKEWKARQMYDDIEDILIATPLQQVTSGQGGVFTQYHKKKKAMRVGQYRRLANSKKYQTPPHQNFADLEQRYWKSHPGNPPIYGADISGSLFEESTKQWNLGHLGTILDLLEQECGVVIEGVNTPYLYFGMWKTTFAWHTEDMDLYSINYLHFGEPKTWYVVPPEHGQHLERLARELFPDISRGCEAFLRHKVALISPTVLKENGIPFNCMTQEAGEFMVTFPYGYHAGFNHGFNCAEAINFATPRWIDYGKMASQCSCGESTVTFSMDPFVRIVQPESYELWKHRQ
Of the large screens only hits and unclear results are named; the others gave an inactive call. Unless noted, the call rests on the fitted dose curve; in most records, active means well fitted curve in the direction sought with a large enough effect; inconclusive means small, poorly fitted or top-dose-only effect, or another doubt; inactive means no such curve, though single readings can be large; an effect the other way counts as inactive or inconclusive.

Cc1cc(=O)n(Cc2cccc(F)c2)c2c1c(C)nn2-c1cccc(F)c1	none (no result: ALDH1A1 block, Sfp PPTase inh, JMJD2E inh)
c1ccc(Nc2nc(-c3cccnc3)cs2)nc1	none
c1ccc(-c2cnc(CSc3nnc4ccccn34)o2)cc1	ALDH1A1 block inconclusive, G9a inh 10µM
CCc1ccc(C(=O)N2CCC(c3nc(-c4ccc(S(=O)(=O)N5CCCC5)cc4)no3)CC2)cc1	none (no result: Lamin A splicing, ALDH1A1 block, Sfp PPTase inh, JMJD2E inh)
COc1ccc2sc(NC(=O)CC(C)C)nc2c1	ALDH1A1 block 25.1µM
CC(=O)c1cccc(NC(=O)c2ccc3c(=O)n4c(nc3c2)CCCCC4)c1	ALDH1A1 block 5µM (no result: Lamin A splicing)
CCOC(=O)c1sc(NC(=O)CSc2n[nH]c(-c3ccccc3)n2)c(C#N)c1C	ALDH1A1 block 2.82µM, Sfp PPTase inh 7.08µM, G9a inh inconclusive, JMJD2E inh inconclusive
CN1CCN(S(=O)(=O)c2ccc(NC(=S)NC(=O)c3ccc(Cl)cc3)cc2)CC1	Lamin A splicing inconclusive, Sfp PPTase inh 22.4µM, G9a inh 17.8µM
Cc1ccccc1CNS(=O)(=O)c1c(C)[nH]c(C)c1C(=O)N1CCCCC1	none (no result: Lamin A splicing, ALDH1A1 block, JMJD2E inh)
C#CCNC(=O)C1=C[C@@H](c2coc3ccccc3c2=O)C[C@@H](OCCCCO)O1	ALDH1A1 block 10µM (no result: Lamin A splicing)
S=C(NCc1ccccc1)Nc1cccc(Cl)c1	Lamin A splicing inconclusive
CC(=O)Nc1cc(OC(C)=O)c2nonc2c1OC(C)=O	miR-21 reporter inconclusive, Lamin A splicing inconclusive, Sfp PPTase inh 40µM, G9a inh inconclusive
COc1ccccc1-c1noc(-c2ccc(N3CCOCC3)c([N+](=O)[O-])c2)n1	none (no result: Lamin A splicing, ALDH1A1 block, Sfp PPTase inh, JMJD2E inh)
Cn1c(C(=O)NCCN2CCOCC2)cc2c(=O)n(C)c3ccccc3c21	ALDH1A1 block inconclusive, G9a inh inconclusive, JMJD2E inh inconclusive
c1ccc(-c2cnc(SCCN3CCOCC3)n2CC2CCCO2)cc1 (stereo not given)	ALDH1A1 block 10µM, G9a inh 2.51µM, JMJD2E inh inconclusive
CSc1nc(-c2ccccc2)nc(NC(=O)c2ccccc2)c1C(C)=O	Lamin A splicing inconclusive
O=C(NC(=S)Nc1ccc(S(=O)(=O)N2CCCCC2)cc1)c1cccs1	ALDH1A1 block inconclusive, Sfp PPTase inh inconclusive, JMJD2E inh inconclusive
O=C(CSC1=NS(=O)(=O)c2cc(F)ccc2N1)NCc1ccccc1Cl	none (no result: miR-21 reporter, Lamin A splicing, ALDH1A1 block, Sfp PPTase inh, JMJD2E inh)
CN1C(=O)c2ccc(NC(=S)NC(=O)C(C)(C)C)cc2C1=O	ALDH1A1 block inconclusive, Sfp PPTase inh 35.5µM, G9a inh 44.7µM, JMJD2E inh inconclusive
Cc1ccc(NC(=O)CCC(=O)N2CCC(C)CC2)c([N+](=O)[O-])c1	none (no result: Lamin A splicing, ALDH1A1 block, G9a inh, JMJD2E inh)
Cc1ccc(C(=O)/C=C/c2ccc(-c3ccccc3[N+](=O)[O-])o2)cc1	Lamin A splicing inconclusive, ALDH1A1 block inconclusive, G9a inh 25.1µM
Cc1cccc(NC(=S)NNC(=S)NCc2ccccc2)c1	Lamin A splicing inconclusive, ALDH1A1 block 1.6µM, Sfp PPTase inh 79µM, G9a inh 0.71µM
C/C(=N\N=C(c1ccccc1)c1ccccc1)c1ccco1	ALDH1A1 block inconclusive
CCOC(=O)c1c(N)sc(C(=O)OCCOC)c1C	ALDH1A1 block 14µM, Sfp PPTase inh 25µM, G9a inh 11µM
Cc1cc(NC(=O)C2CC(=O)N(c3cccc(Cl)c3)C2)no1 (stereo not given)	none (no result: Lamin A splicing, ALDH1A1 block, JMJD2E inh)
COc1ccc(OC)c(NC(=S)Nc2ccccc2)c1	none (no result: Lamin A splicing, ALDH1A1 block, JMJD2E inh)
O=C(NCc1ccccc1)C1CC(=O)N(C2CCCCC2)C1 (stereo not given)	none (no result: Lamin A splicing, ALDH1A1 block, JMJD2E inh)
COc1cccc2c(N/N=C/c3ccccc3)cc(C)nc12	none (no result: Lamin A splicing, ALDH1A1 block, JMJD2E inh)
COc1ccc(-n2ccnc(NCCc3ccc(S(N)(=O)=O)cc3)c2=O)cc1	G9a inh inconclusive (no result: Lamin A splicing, ALDH1A1 block, Sfp PPTase inh, JMJD2E inh)
CCN(CC)S(=O)(=O)c1ccc2c(c1)N(CC(=O)N(C)Cc1ccccc1)C(=O)CO2	none (no result: Lamin A splicing, ALDH1A1 block, Sfp PPTase inh, JMJD2E inh)
C(=N\NC1=Nc2cccc3cccc1c23)/c1ccccn1	Lamin A splicing inconclusive, Sfp PPTase inh 45µM, JMJD2E inh inconclusive
O=C(CSc1n[nH]c(-c2ccccc2)n1)Nc1ccccc1O	G9a inh 50.1µM (no result: Lamin A splicing, ALDH1A1 block, JMJD2E inh)
O=C(COc1ccccc1)Nc1nc(-c2cccs2)cs1	Lamin A splicing inconclusive
